Outcome data for six molecules are collected here from PubChem BioAssay (EPA / NIEHS).

Results filed as inconclusive are left out. Activity calls are given as the source filed them. Rule for the calls: active = hit-call score of the fitted dose curve at least 0.9, where 1 is the maximum; inconclusive = response in the unintended direction; inactive = score below 0.9.

Chain of bovine Gamma-Aminobutyric Acid Type A Receptor Agonist (GABAR Agonist), GABRA1 (gene 780973) (P08219 whole entry, looked up): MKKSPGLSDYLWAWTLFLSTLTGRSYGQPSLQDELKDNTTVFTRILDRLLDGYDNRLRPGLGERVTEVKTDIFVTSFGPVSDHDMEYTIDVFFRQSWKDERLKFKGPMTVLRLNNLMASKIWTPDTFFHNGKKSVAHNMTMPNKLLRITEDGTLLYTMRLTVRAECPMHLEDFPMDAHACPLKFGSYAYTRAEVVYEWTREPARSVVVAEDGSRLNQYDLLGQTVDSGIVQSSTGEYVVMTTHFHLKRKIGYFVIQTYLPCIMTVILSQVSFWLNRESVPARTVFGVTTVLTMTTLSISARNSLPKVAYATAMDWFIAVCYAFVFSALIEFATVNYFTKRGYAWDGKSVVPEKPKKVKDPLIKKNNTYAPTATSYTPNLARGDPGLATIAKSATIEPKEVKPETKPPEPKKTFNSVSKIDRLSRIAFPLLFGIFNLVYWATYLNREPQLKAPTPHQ

For the test, the target named is bovine Gamma-Aminobutyric Acid Type A Receptor Agonist (GABAR Agonist), GABRA1 (gene 780973) (UniProt P08219). As to the kind of experiment: NVS_LGIC_bGABAR_Agonist: NovaScreen (NVS) Ligand-Gated Ion Channel Assay for bovine Gamma-Aminobutyric Acid Type A Receptor Agonist (GABAR Agonist) (AID 2283338). Here is the method:
NVS_LGIC_bGABAR_Agonist is a biochemical, single-readout assay that uses extracted gene-proteins from Bovine cerebellar membranes in a tissue-based cell-free assay. Measurements were taken 1 hour after chemical dosing in a 48-well plate.NVS_LGIC_bGABAR_Agonist is one of one assay component(s) measured or calculated from the NVS_LGIC_bGABAR_Agonist assay. It is designed to make measurements of radioligand binding, a form of binding reporter, as detected with scintillation counting signals by Filter-based radiodetection technology.Data from the assay component NVS_LGIC_bGABAR_Agonist was analyzed into 1 assay endpoint. This assay endpoint, NVS_LGIC_bGABAR_Agonist, was analyzed in the positive analysis fitting direction relative to DMSO as the negative control and baseline of activity. Using a type of binding reporter, gain-of-signal activity can be used to understand changes in the binding as they relate to the gene GABRA1. Furthermore, this assay endpoint can be referred to as a primary readout, because the performed assay has only produced 1 assay endpoint. To generalize the intended target to other relatable targets, this assay endpoint is annotated to the ion channel intended target family, where the subfamily is ligand-gated ion channel.
Binding assays used specific radioligands (tritiated, iodinated) with non-radioactive competitive displacement ligands in agonist or antagonist protocols (as indicated) and various reference compounds and inhibitors to titrate specific binding to receptors and transporters. Most enzyme assays (CYPs, kinases, phosphatases, proteases, HDACs) used recombinant protein and specific substrates (fluorescence mostly, some colorimetric and radioactive) and inhibitors, followed by a biochemical separation of substrate and product. All assays for the biochemical HTS were initially run in duplicate at a single concentration (10 uM for CYP450 assays and 25 uM for all others). […] Each assay was run with positive and negative controls, and concurrent controls on every plate. The follow-up (secondary) screen tested active chemical-pairs in concentration series, as well as a few additional assays not tested in the primary screen, some selected negative inactives, and several cases re-run in the concentration series for confirmatory purposes.
Turning to `CC(C)(C)c1cc(O)c(C(C)(C)C)cc1O`, the result was inactive.

Regarding `CCOc1ccc2c(c1)C(C)=CC(C)(C)N2`, the call was inactive.

Turning to `COc1cc(C=O)ccc1O`, the molecule was called inactive.

For the molecule `Cc1ccc(C(C)C)c(O)c1`, the molecule was classed as inactive.

For the molecule `CC(=O)OCCOCCOCCOC(C)=O`, the call was inactive.

Take `Cc1cccc([N+](=O)[O-])c1C`: the outcome was inactive.
